Data reported in PubChem BioAssay (NCATS).
Inconclusive results are not listed. Entries that show only a call come without a potency. Activity calls are given as the source filed them. The call rests on the fitted dose curve; in most records, active means well fitted inhibition curve with a large enough effect; inconclusive means small, poorly fitted or top-dose-only effect; inactive means no such curve, though single readings can be large or run the other way.

Each molecule was assayed on Zika virus NS2B-NS3 protease (linked construct) (assay: Primary screen NINDS Rhodamine qHTS for Zika virus inhibitors (AID 1347160; further: nearly all actives have a fitted effect of over 55% in size)). Conditions: purified NS2B-NS3 protease, Rhodamine110 substrate fluorescence; series mostly up to 57.1 µM.
Summary of the method: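 Percent inhibition, normalized to uninhibited and enzyme-free controls, is fitted to a 4-parameter Hill equation. Fluorescence change comes from a 15-min cleavage of 1.5 microM bis-peptide Rhodamine110 substrate by 25 nM linked NS2B-NS3 at room temperature.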
For O=C(O)CCCc1c[nH]c2ccccc12, the Potency was “inactive”.
In the case of Nc1ncnc2c1c(-c1cccc(OCc3ccccc3)c1)cn2C1CC(CN2CCCC2)C1 (configuration not stated), the Potency is reported as “inactive”.
In the case of Cn1cc(-c2ccncc2)c(-c2ccc(OCc3ccc4ccccc4n3)cc2)n1, the Potency is reported as “inactive”.
For Cn1cc(-c2[nH]c3cc(NC(=O)[C@H](N)C4CCCCC4)cc4c3c2C=NNC4=O)cn1, the Potency was “inactive”.
In the case of COc1cc2nccc(Oc3ccc(NC(=O)C4(C(=O)Nc5ccc(F)cc5)CC4)cc3)c2cc1OC, the Potency is reported as “inactive”.
With CNC(=O)c1cc(Oc2ccc(NC(=O)Nc3cc(C(C)(C)C)nn3-c3ccc4ncccc4c3)c(F)c2)ccn1 the Potency was “inactive”.
With CC(C)(O)CCc1ccc(OCc2cc(-c3cccc(OC(F)F)c3)c3ncccc3c2)cc1 the Potency was “inactive”.
In the case of CNC(=O)c1nn(C)c2c1C(C)(C)Cc1cnc(Nc3ccc(N4CCN(C)CC4)cc3)nc1-2, the Potency is reported as “inactive”.
With COc1ccc(-c2cc3c(C)nc(N)nc3n(C3CCC(OCCO)CC3)c2=O)cn1 (configuration not stated) the Potency was “inactive”.
Nc1ccccc1NC(=O)c1ccc(CNC(=O)OCc2cccnc2)cc1 was tested, and the Potency was “inactive”.
With O=C(c1cncc(Br)c1)N1CCC(N2CCCC2)CC1 the Potency was “inactive”.
With Nc1nc(Nc2ccc(S(N)(=O)=O)cc2)nn1C(=O)c1c(F)cccc1F the Potency was “inactive”.
Nc1ncnc2c1c(-c1cnc3[nH]ccc3c1)nn2C1CCCC1 was tested, and the Potency was “inactive”.
With CN(C1CCc2c(c3ccccc3n2CC(=O)O)C1)S(=O)(=O)c1ccc(F)cc1 (configuration not stated) the Potency was “inactive”.
COc1cccc(Nc2c(C(N)=O)cnc3c(C)cc(S(=O)(=O)c4cccc(C(=O)N(C)C)c4)cc23)c1 was tested, and the Potency was “inactive”.
With CCn1nnc2c(N3CCOCC3)nc(-c3ccc(NC(=O)Nc4ccc(C(=O)N5CCN(C)CC5)cc4)cc3)nc21 the Potency was “inactive”.
For Cc1cn2c(-c3cn[nH]c3)cnc2c(Nc2ccc(C(=O)N3CCNCC3)cc2F)n1, the Potency was “inactive”.
COc1cc2c(NC3CCN(C(C)C)CC3)nc(C3CCCCC3)nc2cc1OCCCN1CCCC1 was tested, and the Potency was “inactive”.
With Cc1c(NC(=O)OC[C@@H]2COCCN2)cn2ncnc(Nc3ccc4c(cnn4Cc4cccc(F)c4)c3)c12 the Potency was “inactive”.
CC(C)c1cc(C(=O)N2Cc3ccc(CN4CCN(C)CC4)cc3C2)c(O)cc1O was tested, and the Potency was “inactive”.
For COc1cc2c(Oc3ccc(-c4cnc(Nc5ccc(F)cc5)n(C)c4=O)cc3F)ccnc2cc1OCCCN1CCOCC1, the Potency was “inactive”.
For CC1COC2(CCN(c3nc(=O)c4cc(C(F)(F)F)cc([N+](=O)[O-])c4s3)CC2)O1 (configuration not stated), the Potency was “inactive”.
COc1ccc(-n2nc(C(N)=O)c3c2C(=O)N(c2ccc(N4CCCCC4=O)cc2)CC3)cc1 was tested, and the Potency was “inactive”.
COc1ccc(OC)c(-c2nnc3ccc(-c4ccc(OC)c(O[C@@H]5CCOC5)c4)nn23)c1 was tested, and the Potency was “inactive”.
With CC(C)(C)c1cc(NC(=O)Nc2ccc(-c3cn4c(n3)sc3cc(OCCN5CCOCC5)ccc34)cc2)no1 the Potency was “inactive”.
In the case of Cc1cn2cc(C(=O)N(C)CCO)cc(N[C@@H]3CCOc4cccc(C)c43)c2n1, the Potency is reported as “inactive”.
For COc1ccc(C(=O)CC2(O)C(=O)Nc3c(Cl)ccc(Cl)c32)cc1 (configuration not stated), the Potency was “inactive”.
In the case of CCCNC(=O)Nc1ccc(Oc2ncnc3cc(OC)c(OC)cc23)cc1Cl, the Potency is reported as “inactive”.
For CNc1nccc(-c2cccnc2Oc2cc(C(=O)Nc3cccc(C(F)(F)F)c3)ccc2C)n1, the Potency was “inactive”.
CC(=O)Nc1nc(C)c(-c2ccc(Cl)c(S(=O)(=O)NCCO)c2)s1 was tested, and the Potency was “inactive”.
Cc1[nH]nc2ccc(-c3cncc(OC[C@@H](N)Cc4ccccc4)c3)cc12 was tested, and the Potency was “inactive”.
For CC(C)c1nn(-c2c(Cl)cccc2Cl)c2nc(Cc3ccc(OCCO)cc3)[nH]c(=O)c12, the Potency was “inactive”.
For C=CC(=O)N1CCC[C@@H](n2nc(-c3ccc(Oc4ccccc4)cc3)c3c(N)ncnc32)C1, the Potency was “inactive”.
Nc1nc(NCCNc2ncc(-n3ccnc3)c(-c3ccc(Cl)cc3Cl)n2)ccc1[N+](=O)[O-] was tested, and the Potency was “inactive”.
For COc1ccc(F)c(F)c1C(=O)c1cnc(NC2CCN(S(C)(=O)=O)CC2)nc1N, the Potency was “inactive”.
For CC1(O)CC(c2nc(-c3ccc4ccc(-c5ccccc5)nc4c3)c3c(N)nccn23)C1 (configuration not stated), the Potency was “inactive”.
In the case of COc1ccc2c(c1)CC[C@@H](CN(C)CC(=O)O)[C@H]2c1ccccc1, the Potency is reported as “inactive”.
